# Measured values: PubChem BioAssay (NCATS)
# Where “and” joins values, the source holds several entries; their conditions need not be identical. Equal values may be shown once. Records with an inconclusive call do not appear. Values without a mark were called inactive. Calls of active or inactive are those of the source. The call rests on the fitted dose curve; in most records, active means well fitted cell-killing curve with a large enough effect; inconclusive means small, poorly fitted or top-dose-only effect; inactive means flat fitted curve, though single readings scatter.
# Test: Cellular viability qHTS for adrenocortical cancer (ACC) cell line NCI-H295R (AID 1963990); further: nearly all actives have a fitted effect of over 60% in size;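 on activity change, negative = viability loss: 0% = DMSO only wells and -100% = full killing with cytotoxic reference compound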
# Details: CellTiter-Glo ATP luminescence, 48 h; series mostly up to 46.1 µM; activity change, negative = viability loss: at the top concentration
# In short: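 CellTiter-Glo ATP luminescence, read 48 h after compound addition, measured viability of NCI-H295R adrenocortical cells grown serum-free with ITS. Final concentrations spanned up to 46 uM. Data normalized to DMSO and doxorubicin, fitted for IC50 and maximal response.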
SMILES,"activity change, negative = viability loss",Potency
CN1CCN(C(=O)c2ccc(-c3ccc4c(C=O)c(O)ccc4c3)s2)CC1,-6.01%,–
O=C(O)Cc1ccccc1Oc1ccc(Cl)cc1Cl,4.61%,–
C[C@H](NC(=O)CCC(F)(F)F)C(=O)N[C@@H]1C(=O)N(CCO)c2ncccc2-c2ccccc21,1.48%,–
O=C1NC(=O)[C@@H](c2c[nH]c3ccccc23)[C@H]1c1cn2c3c(cccc13)CCC2,–,0.355 µM (active)
O=C(O)c1cc(O)c(O)c(O)c1,-16.3%,–
O=C(CO)[C@@H](O)[C@H](O)[C@@H](O)CO,-2.94%,–
O=[N+]([O-])c1ccc(O)c2ncccc12,–,411 nM (active) and 2.82 µM (active)
Cc1cc(I)ccc1Nc1c(C(=O)NOCC2CC2)cc(F)c(F)c1F,–,3.98 µM (active)
C[C@H]1O[C@H](O[C@H]2[C@H](O)[C@@H](O)[C@@H](O[C@H]3[C@H](O)[C@@H](O)C(O)O[C@@H]3CO)O[C@@H]2CO)[C@H](O)[C@@H](O)[C@@H]1N[C@H]1C=C(CO)[C@@H](O)[C@H](O)[C@H]1O (stereo partly specified),-2.95%,–
CCCCc1ncc(/C=C(\Cc2cccs2)C(=O)O)n1Cc1ccc(C(=O)O)cc1,-13.3%,–
CN1CC(=O)N2[C@H](c3ccc4c(c3)OCO4)c3[nH]c4ccccc4c3C[C@@H]2C1=O,–,inactive
c1ccc(-c2ccc(CNc3nc(-c4ccccn4)nnc3-c3ccccc3)cc2)cc1,–,17.8 µM (active)
C[C@H]1[C@H](O)O[C@@H]2O[C@@]3(C)CC[C@H]4[C@H](C)CC[C@@H]1[C@@]24OO3,–,3.55 µM (active)
CC1=NN(c2ccc(C(=O)O)cc2)C(=O)/C1=C/c1ccc(-c2cc(C)c(C)cc2[N+](=O)[O-])o1,0.0055%,–
CC(=NNC(=O)c1cccc(S(=O)(=O)N2CCOCC2)c1)c1cc(Cl)ccc1O,–,4.47 µM (active)
CCCc1ccc(OCC(=O)N2CCN(C(=O)COc3ccc(CCC)cc3OC)CC2)c(OC)c1,-17.2%,–
CC(=O)NC(CS)C(=O)O (stereo unspecified),-3.44%,–
C[N+]1(CC2COC(c3ccccc3)(C3CCCCC3)O2)CCCCC1 (stereo unspecified),11%,–

SMILES,"activity change, negative = viability loss",Potency
Cc1[nH]c2ccc(F)cc2c1-c1nc2c3cccnc3c3ncccc3c2[nH]1,–,3.16 µM (active)
CCOCCOC(=O)/C=C/c1ccc(OC)cc1,-10.2%,–
Cc1c(O)cccc1C(=O)NC(CSc1ccccc1)C(O)CN1CC2CCCCC2CC1C(=O)NC(C)(C)C (stereo unspecified),–,17.8 µM (active)
COc1ccc(C2C(=O)c3ccccc3C2=O)cc1,-3.75%,–
C[C@@H](C(=O)Nc1ccc(Cl)cc1)C1CCC(c2ccnc3ccc(F)cc23)CC1 (stereo partly specified),–,25.1 µM (active)
COc1cc(C=C2CCC/C(=C\c3ccc(O)c(OC)c3)C2=O)ccc1O,–,7.31 µM (active)
C[C@H]1CN(C[C@H](Cc2ccccc2)C(=O)NCC(=O)O)CC[C@@]1(C)c1cccc(O)c1,2.16%,–
NC(=O)NNc1ccccc1,-10.1%,–
CN[C@H](CC(C)C)C(=O)N[C@H]1C(=O)N[C@@H](CC(N)=O)C(=O)N[C@H]2C(=O)N[C@H]3C(=O)N[C@H](C(=O)N[C@H](C(=O)O)c4cc(O)cc(O)c4-c4cc3ccc4O)[C@H](O)c3ccc(c(Cl)c3)Oc3cc2cc(c3O[C@@H]2O[C@H](CO)[C@@H](O)[C@H](O)[C@H]2O[C@H]2C[C@](C)(N)[C@H](O)[C@H](C)O2)Oc2ccc(cc2Cl)[C@H]1O,-4.28% [at 20 µM],–
O=C(/C=C/c1ccc(CN(CCO)CCc2c[nH]c3ccccc23)cc1)NO,–,0.562 µM (active)
COc1cccc2c1C(=O)c1c(O)c3c(c(O)c1C2=O)C[C@@](O)(C(=O)CO)C[C@@H]3O[C@H]1C[C@H](N)[C@H](O[C@@H]2CCCCO2)[C@H](C)O1,–,3.66 µM (active)
CN1CCN(C2CCC(n3cc(-c4ccc(Oc5ccccc5)cc4)c4c(N)ncnc43)CC2)CC1 (stereo unspecified),–,7.08 µM (active)
CN(Cc1ccc(/C=C/C(=O)NO)cc1)CC12CC3CC(CC(C3)C1)C2,–,0.447 µM (active)
COc1cc(OC)c(/C=C/S(=O)(=O)Cc2ccc(OC)c(OP(=O)(O)O)c2)c(OC)c1,–,0.0282 µM (active)
CO[C@@]1(NC(=O)C(C(=O)O)c2ccc(O)cc2)C(=O)N2C(C(=O)O)=C(CSc3nnnn3C)CO[C@@H]21 (stereo partly specified),-1.35%,–
C[C@@H](Nc1ncnc2[nH]c(-c3ccc(O)cc3)cc12)c1ccccc1,–,11.2 µM (active)
C/C=C/c1ccc(O)c(OC)c1,-8.31%,–
CCCCCCCCCCCCCCCC[N+](C)(C)Cc1ccccc1,–,8.2 µM (active)
